Experimental data: PubChem BioAssay (Tox21)
Records with an inconclusive call do not appear. Some structures have more than one record in an assay (separate samples or runs), and their calls can disagree. Activity calls are given as the source filed them. Calls follow the shape of the full dose curve.

Key:
[1] = target: Acetylcholinesterase (Homo sapiens) (UniProt P22303); experiment: Acetylcholinesterase (AChE) small molecule antagonists: colormetric cell-based qHTS assay (AID 1347395); also: nearly all actives have a fitted effect of over 30% in size; also: potency is read from the fitted curve at half-maximal effect
Acetylcholinesterase (Homo sapiens), sequence (P22303 whole entry, looked up): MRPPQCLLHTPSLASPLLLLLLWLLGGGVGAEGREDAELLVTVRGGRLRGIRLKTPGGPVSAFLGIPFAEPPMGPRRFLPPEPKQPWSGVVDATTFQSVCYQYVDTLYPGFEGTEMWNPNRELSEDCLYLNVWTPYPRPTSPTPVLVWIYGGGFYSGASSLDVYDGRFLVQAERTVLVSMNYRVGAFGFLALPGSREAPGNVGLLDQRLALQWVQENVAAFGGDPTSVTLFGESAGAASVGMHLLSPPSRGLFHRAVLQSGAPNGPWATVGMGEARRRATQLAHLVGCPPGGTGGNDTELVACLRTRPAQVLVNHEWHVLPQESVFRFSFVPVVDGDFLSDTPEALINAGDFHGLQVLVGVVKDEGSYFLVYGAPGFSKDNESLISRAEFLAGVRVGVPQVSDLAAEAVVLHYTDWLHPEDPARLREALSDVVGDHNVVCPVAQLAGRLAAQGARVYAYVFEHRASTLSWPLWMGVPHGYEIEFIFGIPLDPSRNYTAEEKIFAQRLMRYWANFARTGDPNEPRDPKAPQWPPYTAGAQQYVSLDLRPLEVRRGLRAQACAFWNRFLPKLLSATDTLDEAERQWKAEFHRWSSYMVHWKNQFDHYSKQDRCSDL
Outline: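 After overnight attachment at 37 C, SH-SY5Y cells get 30 min compound exposure; detection cocktail (acetylthiocholine, DTNB) then incubates 90 min at 37 C, and absorbance reflects AChE-generated thiocholine.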

[2] = target: Acetylcholinesterase (Homo sapiens) (UniProt P22303); experiment: Acetylcholinesterase (AChE) small molecule antagonists: enzyme-based qHTS assay (AID 1347397); details: Potency: AChE enzyme activity inhibition; outcome: AChE enzyme activity inhibition; also: nearly all actives have a fitted effect of over 55% in size; also: potency is read from the fitted curve at half-maximal effect
Outline: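 Colorimetric DTNB read-out of thiocholine released from acetylthiocholine by recombinant human AChE (50 mU/mL as dispensed). Compounds were preincubated 30 min at RT before substrate/DTNB addition, with a 10 min RT reaction.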

[3] = target: Acetylcholinesterase (Homo sapiens) (UniProt P22303); experiment: Acetylcholinesterase (AChE) small molecule antagonists: fluorescence cell-based qHTS assay (AID 1347398); details: Potency: AChE activity; outcome: AChE activity; also: nearly all actives have a fitted effect of over 50% in size; also: potency is read from the fitted curve at half-maximal effect
Outline: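 SH-SY5Y, 2,000 cells/well, attached overnight; cmpd 30 min 37 C; acetylthiocholine/Thiolite Green cocktail 40 min RT; fluorescence Ex/Em 490/520 nm.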

[4] = target: Acetylcholinesterase (Homo sapiens) (UniProt P22303); experiment: Acetylcholinesterase (AChE) small molecule antagonists: enzyme-based qHTS assay with human liver microsomes (AID 1347399); details: Potency: qHTS inhibition; outcome: qHTS inhibition; also: nearly all actives have a fitted effect of over 60% in size
Outline: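 Recombinant human AChE (50 mU/mL in the enzyme mix) and human liver microsomes (0.25 mg/mL final) were preincubated with compound and NADPH (0.25 mg/mL final) for 30 min at 37 C. Acetylthiocholine/DTNB was then added; thiocholine was read colorimetrically after 10 min at room temperature.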
% is scaled to controls: 0 for no effect and ±100 for the full control effect.

O=C(Oc1ccccc1C(=O)O)c1ccccc1O
inactive: Potency [1] | Potency [2] | Potency [3] | Potency [4]

Oc1ccc(Oc2ccccc2)cc1
inactive: Potency [1] | Potency [2] | Potency [3] | Potency [4]

C/C(=C(\CCO)SS/C(CCO)=C(\C)N(C=O)Cc1cnc(C)nc1N)N(C=O)Cc1cnc(C)nc1N
inactive: Potency [1] | Potency [2] | Potency [3] | Potency [4]

CCC(=O)O[C@]1(C(=O)SCF)[C@H](C)C[C@H]2[C@@H]3C[C@H](F)C4=CC(=O)C=C[C@]4(C)[C@@]3(F)[C@@H](O)C[C@@]21C
inactive: Potency [1] | Potency [2] | Potency [3] | Potency [4]

COc1ccc([C@@H]2CC(=O)c3c(O)cc(O[C@@H]4O[C@H](CO[C@@H]5O[C@@H](C)[C@H](O)[C@@H](O)[C@H]5O)[C@@H](O)[C@H](O)[C@H]4O)cc3O2)cc1OC
inactive: Potency [1] | Potency [2] | Potency [3] | Potency [4]

CN1C[C@H](C(=O)N[C@]2(C)O[C@@]3(O)[C@@H]4CCCN4C(=O)[C@H](Cc4ccccc4)N3C2=O)C[C@@H]2c3cccc4[nH]cc(c34)C[C@H]21
active: Potency [1] 19.5 µM | Potency [2] 30.9 µM | Potency [3] 8.71 µM
inactive: Potency [4]

FC(F)(Cl)C(F)(Cl)Cl
inactive: Potency [1] | Potency [2] | Potency [3] | Potency [4]

O=c1[nH]c(=O)c2[nH]c(=O)[nH]c2[nH]1
inactive: activity, negative = inhibition [1] 0.0138% [at 10.5 µM] | activity change, negative = inhibition [2] 2.79% [at 10.5 µM] | activity change, negative = inhibition [3] 6.44% [at 10.5 µM] | activity change, negative = inhibition [4] 21.5% [at 10.5 µM]

CCCCC(CC)CN=C(N)NC(N)=NCCCCCCN=C(N)NC(N)=NCC(CC)CCCC (stereo not given)
inactive: Potency [1] | Potency [4]
active: Potency [2] 17.4 µM | Potency [3] 13.8 µM

CC(=O)c1sc(C)nc1C
inactive: Potency [1] | Potency [2] | Potency [3] | Potency [4]

CCOC(=O)c1ccc(OC(=O)CCCCCN=C(N)N)cc1
inactive: outcome [1] | outcome [2] | outcome [3] | outcome [4]

CC(=O)OC(C)c1ccccc1 (stereo not given)
inactive: Potency [1] | Potency [2] | Potency [3] | Potency [4]

C=C(C)C(=O)OCCOc1ccccc1
inactive: Potency [1] | Potency [2] | Potency [3] | Potency [4]

O=NN(CCCl)C(=O)NC1CCCCC1
inactive: Potency [1] | Potency [2] | Potency [3] | Potency [4]

O=C(O)C(=O)Nc1cccc(-c2nn[nH]n2)c1
inactive: Potency [1] | Potency [2] | Potency [3] | Potency [4]

O=C(O)CCCc1c[nH]c2ccccc12
inactive: Potency [1] | Potency [2] | Potency [3] | Potency [4]

CN[C@@H]1[C@H](O)[C@H](NC)[C@H]2O[C@@]3(O)C(=O)C[C@@H](C)O[C@H]3O[C@@H]2[C@H]1O
inactive: Potency [1] | Potency [2] | Potency [3] | Potency [4]

O=C1O[C@H]([C@@H](O)CO)C(O)=C1O
inactive: Potency [1] | Potency [2] | Potency [3] | Potency [4]

CC(=O)OCCC1CCCCC1
inactive: Potency [1] | Potency [2] | Potency [3] | Potency [4]

CC(C)C1=CC2=CC[C@@H]3[C@](C)(CCC[C@@]3(C)C(=O)O)[C@H]2CC1
inactive: Potency [1] | Potency [2] | Potency [3] | Potency [4]

NS(=O)(=O)c1cc2c(cc1Cl)NC(C1CC3C=CC1C3)NS2(=O)=O (stereo not given)
inactive: Potency [1] | Potency [2] | Potency [3] | Potency [4]

CCN(CC)CC(=O)Oc1ccc(NC(C)=O)cc1
inactive: Potency [1] | Potency [2] | Potency [3] | Potency [4]

CC(=O)Nc1ccc(OCC(O)CNC(C)C)cc1 (stereo not given)
inactive: Potency [1] | Potency [2] | Potency [3] | Potency [4]

CC1=CC(=O)CC(C)(C)C1(O)/C=C/C(C)=C\C(=O)O (stereo not given)
inactive: Potency [1] | Potency [2] | Potency [3] | Potency [4]

S=C([S-])NCCNC(=S)[S-].S=C([S-])NCCNC(=S)[S-].[Mn+2].[Zn+2]
inactive: Potency [2] | Potency [4]
active: Potency [1] 30.9 µM | Potency [3] 30.9 µM

CCCCC(CC)COC(=O)COc1ccc(Cl)cc1Cl (stereo not given)
inactive: Potency [1] | Potency [2] | Potency [3] | Potency [4]

C=CC(=O)OCC(CO)(COC(=O)C=C)COC(=O)C=C
inactive: Potency [1] | Potency [2] | Potency [3] | Potency [4]

CCn1cc(C(=O)O)c(=O)c2cc(F)c(N3CCNCC3)nc21
inactive: Potency [1] | Potency [2] | Potency [3] | Potency [4]

COC(=O)c1cc(Cl)c(NC(C)=O)cc1OC
active: Potency [1] 27.5 µM
inactive: Potency [2] | Potency [3] | Potency [4]

COC[C@H](c1ccc(C(F)(F)F)cc1)N1CCN(C2(C)CCN(C(=O)c3c(C)ncnc3C)CC2)C[C@H]1C
inactive: Potency [1] | Potency [2] | Potency [3] | Potency [4]

O=C(O)Cn1cnnn1
inactive: Potency [1] | Potency [2] | Potency [3] | Potency [4]

CNC(=S)N(C)C
63.9 µM (active) and inactive: Potency [2]
inactive: Potency [1] | Potency [4]
32 µM (active) and inactive: Potency [3]

C[Si](C)O[Si](C)C
inactive: Potency [1] | Potency [2] | Potency [3] | Potency [4]

COS(=O)(=O)C(F)(F)F
inactive: Potency [1] | Potency [2] | Potency [3] | Potency [4]

COc1c(Cl)ccc(Cl)c1C(=O)O
inactive: Potency [1] | Potency [2] | Potency [3] | Potency [4]

CCCCCCCC/C=C\CCCCCCCCOCCO
inactive: Potency [1] | Potency [2] | Potency [3] | Potency [4]

CC(=O)c1ccc2ccccc2c1
inactive: Potency [1] | Potency [2] | Potency [3] | Potency [4]

[O-][N+](=Nc1ccccc1)c1ccccc1
inactive: Potency [1] | Potency [2] | Potency [3] | Potency [4]

COc1ccc(C(=O)c2cccc(O)c2)c(OC)c1
inactive: Potency [1] | Potency [2] | Potency [3] | Potency [4]

CC1=C(CC(=O)O)c2cc(F)ccc2/C1=C\c1ccc(S(C)=O)cc1 (stereo not given)
inactive: Potency [1] | Potency [2] | Potency [3] | Potency [4]

O=C(O)c1cc2ccccc2cc1O
inactive: Potency [1] | Potency [2] | Potency [3] | Potency [4]

NCCO
inactive: Potency [1] | Potency [2] | Potency [3] | Potency [4]

CC(=O)OC(C)C
inactive: Potency [1] | Potency [2] | Potency [3] | Potency [4]

CCCCC(=O)OCC(=O)[C@H]1[C@H](C)C[C@H]2[C@@H]3C[C@H](F)C4=CC(=O)C=C[C@]4(C)[C@@]3(F)[C@@H](O)C[C@@]21C
inactive: Potency [1] | Potency [2] | Potency [3] | Potency [4]

CCCc1ccc(OCC(=O)N2CCN(C(=O)COc3ccc(CCC)cc3OC)CC2)c(OC)c1
inactive: Potency [1] | Potency [2] | Potency [3] | Potency [4]

CCC(C(=O)O)c1ccc(N2Cc3ccccc3C2=O)cc1 (stereo not given)
inactive: Potency [1] | Potency [2] | Potency [3] | Potency [4]

CC(C)CCOC(=O)/C=C/c1ccccc1
inactive: Potency [1] | Potency [2] | Potency [3] | Potency [4]

CCC(=O)Oc1ccc(/C(CC)=C(\CC)c2ccc(OC(=O)CC)cc2)cc1
inactive: Potency [1] | Potency [2] | Potency [3] | Potency [4]

Cc1ccc(C)c(O)c1C
inactive: Potency [1] | Potency [2] | Potency [3] | Potency [4]

C/C=C/C(=O)OCC(C)C
inactive: Potency [1] | Potency [2] | Potency [3] | Potency [4]

NC1CCCCC1
inactive: Potency [1] | Potency [2] | Potency [3] | Potency [4]

CC(=O)Nc1ccccc1
inactive: Potency [1] | Potency [2] | Potency [3] | Potency [4]

CNC(=O)N(c1ccccc1)c1ccccc1
inactive: Potency [1] | Potency [2] | Potency [4]
active: Potency [3] 35.7 µM

NCCCOCCOCCOCCCN
inactive: Potency [1] | Potency [2] | Potency [3] | Potency [4]

O[C@@H](COc1cccc2ncccc12)CN1CCN(C2c3ccccc3[C@@H]3[C@H](c4ccccc42)C3(F)F)CC1 (stereo not given in full)
inactive: Potency [1] | Potency [2] | Potency [3] | Potency [4]

O=P(O)(OCc1ccccc1)OCc1ccccc1
inactive: Potency [1] | Potency [2] | Potency [3] | Potency [4]

C[C@@H]1[C@H](O)[C@@H](C)/C=C/C=C\C=C\C=C\C=C\C=C\C=C\[C@H](O[C@@H]2O[C@H](C)[C@@H](O)[C@H](N)[C@@H]2O)C[C@@H]2O[C@](O)(C[C@@H](O)C[C@@H](O)[C@H](O)CC[C@@H](O)C[C@@H](O)CC(=O)O[C@H]1C)C[C@H](O)[C@H]2C(=O)O (stereo in doubt)
inactive: Potency [1] | Potency [2] | Potency [3] | Potency [4]

CC(C)(CC(=O)O)C(=O)O
inactive: Potency [1] | Potency [2] | Potency [3] | Potency [4]

CCc1ccc(O)c(C(C)(C)C)c1
inactive: Potency [1] | Potency [2] | Potency [3] | Potency [4]

O=C(O[C@@H]1Cc2c(O)cc(O)cc2O[C@@H]1c1cc(O)c(O)c(O)c1)c1cc(O)c(O)c(O)c1
inactive: Potency [1] | Potency [2] | Potency [3] | Potency [4]
